Consider 8 compounds from PubChem BioAssay (Tox21).

Values without a mark were called inactive. Results filed as inconclusive are left out. Activity calls are given as the source filed them. Unless noted, the call rests on the fitted dose curve; in most records, active means well fitted curve in the direction sought with a large enough effect in the repeat runs; inconclusive means weak or mixed curves; inactive means no such curve, though single readings can be large; an effect the other way counts as inactive or inconclusive.

Test [1] is described as follows: qHTS assay to identify small molecule agonists of the hypoxia (HIF-1) signaling pathway - cell viability counter screen (AID 1224844; calls by dose curve; further: nearly all actives have a fitted effect of over 50% in size; further: potency means the concentration at half of the fitted maximal effect). Summed up: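 Cytotoxicity measured by CellTiter-Glo ATP luminescence in the wells also read for beta-lactamase signal. Cells were HRE-bla ME-180 (2,000/well, 0.5% dialyzed FBS), exposed to compounds for 17 h at 37C.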
A short description of test [2]: qHTS assay to identify small molecule agonists of H2AX (AID 1224845; active means well fitted activation curve with a large enough effect in the signal ratio in the repeat runs, not every such curve was filed as active; the % refers to the signal ratio). Put shortly: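 Wild-type CHO-K1 cells, plated overnight, exposed 3hr at 37C to 15 concentrations (0.76% DMSO final). Lysed, then HTRF anti-pH2AX (S139) cryptate and anti-H2AX-d2 antibodies, 24 hr room temperature; 665/620 nm emission read.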
In general terms: In qHTS, concentration-response curves come from the screen itself.

Test [3] is described as follows: qHTS assay to identify small molecule antagonists of the estrogen related receptor (ERR) signaling pathway from Tox21 library (AID 1224848). Further: nearly all actives have a fitted effect of over 50% in size. Further: potency means the concentration at half of the fitted maximal effect. Put shortly: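 Compounds dissolved in DMSO are pin-transferred onto ERR reporter cells (2,000 per well) that have settled for 6 h at 37 C. Plates then incubate 18 h at 37 C before ONE-Glo luciferase reagent and a luminescence read 30 min later.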

Test [4] is described as follows: qHTS assay to identify small molecule agonists of the estrogen related receptor (ERR) signaling pathway from Tox21 library (AID 1224849; calls by dose curve; further: nearly all actives have a fitted effect of over 15% in size). The following applies: ERR reporter cell line, ONE-Glo luciferase, 18 h; at 92.4 µM (top of the series) unless noted. Summed up: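 Luminescent agonist read-out (One-Glo, 30-minute room-temperature incubation) following 18-hour compound treatment at 37 C of the ERR cell line, which had been plated 6 hours before dosing.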

Test [5] can be described thus: qHTS RealTime-Glo MT Cell Viability Assay in HepG2 cells - 24 hour (AID 1224867). Further: nearly all actives have a fitted effect of over 50% in size. Summed up: (§1)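 Compound treatment began 5 h after plating HepG2 cells (600/well) with NanoLuc luciferase and prosubstrate. Plates stayed at 37 C for 40 h; luminescence was captured at six time points, 0 h through 40 h.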
Test [6] is described as follows: A CellTox Green Cytotoxicity Assay to monitor cytotoxicity in HEK293 cells - 0 hour (AID 1224869). Further: nearly all actives have a fitted effect of over 50% in size. Put shortly:
(§2)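 Fluorescence from a DNA-binding dye excluded by viable cells was measured repeatedly in the same HEK293 wells (600 cells/well) during continuous compound exposure at 37 C. Each assay gives one read point: 0, 8, 16, 24, 32 or 40 h.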

The nature of test [7]: qHTS RealTime-Glo MT Cell Viability Assay in HepG2 cells - 40 hour (AID 1224870). Further: nearly all actives have a fitted effect of over 50% in size. Summed up:
(§3)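 HepG2 cells (600/well) mixed with RealTime-Glo MT reagent, settled 5 h at 37 C/5% CO2 before compound addition. Nonlytic NanoLuc luminescence from viable-cell prosubstrate reduction read repeatedly during 40 h treatment at 37 C.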

Test [8] is described as follows: A CellTox Green Cytotoxicity Assay to monitor cytotoxicity in HEK293 cells - 40 hour (AID 1224871). Further: nearly all actives have a fitted effect of over 45% in size. Summed up:
as §2

The nature of test [9]: qHTS RealTime-Glo MT Cell Viability Assay in HEK293 cells - 40 hour (AID 1224874). Further: nearly all actives have a fitted effect of over 50% in size. Further: potency means the concentration at half of the fitted maximal effect. The settings on record: RealTime-Glo luminescence; max response: stronger effect = lower value. Summed up:
(§4)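 Luminescence, which tracks viable cell number through reduction of the prosubstrate to a NanoLuc substrate, was read over continuous 37 C culture. Cells (600/well) were premixed with reagent and rested 5 h before 23 nL of compound in DMSO was pinned.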

Test [10] can be described thus: A CellTox Green Cytotoxicity Assay to monitor cytotoxicity in HepG2 cells - 16 hour (AID 1224876). Further: nearly all actives have a fitted effect of over 45% in size. Put shortly: (§5)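 Real-time cytotoxicity: fluorescence of a cell-impermeant cyanine dye binding DNA of dead HepG2 cells, measured repeatedly (0–40 h) during compound exposure at 37 C. Cells seeded 600/well with reagent, dosed after 5 h.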
Test [11] in a line: qHTS RealTime-Glo MT Cell Viability Assay in HepG2 cells - 32 hour (AID 1224877). Further: nearly all actives have a fitted effect of over 55% in size. Put shortly: as §1
A short description of test [12]: A CellTox Green Cytotoxicity Assay to monitor cytotoxicity in HepG2 cells - 24 hour (AID 1224878). Further: nearly all actives have a fitted effect of over 45% in size. Further: potency means the concentration at half of the fitted maximal effect. Put shortly:
as §5

Test [13] in a line: A CellTox Green Cytotoxicity Assay to monitor cytotoxicity in HepG2 cells - 40 hour (AID 1224879). Further: nearly all actives have a fitted effect of over 40% in size. Further: potency means the concentration at half of the fitted maximal effect. Put shortly:
as §5

Test [14] is described as follows: qHTS RealTime-Glo MT Cell Viability Assay in HEK293 cells - 0 hour (AID 1224880). Further: top concentration of the series differs between compounds; nearly all actives have a fitted effect of over 45% in size. Summed up: as §4
The nature of test [15]: qHTS assay to identify small molecule agonists of H2AX - cell viability counter screen (AID 1224847; calls by dose curve; further: top concentration of the series differs between compounds; nearly all actives have a fitted effect of over 30% in size). Put shortly:
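Compounds tested at 15 concentrations were incubated 3 hr at 37C with wild-type CHO-K1 cells; cellular ATP-based luminescence (CellTiter-Glo) indicated viability.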

Test [16] is described as follows: qHTS RealTime-Glo MT Cell Viability Assay in HEK293 cells - 32 hour (AID 1224868). Further: nearly all actives have a fitted effect of over 50% in size. Further: potency means the concentration at half of the fitted maximal effect. Summed up: (§6)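 Quantitative high-throughput screen of the Tox21 10K library in HEK293: cells and RealTime-Glo reagents plated together, compound added at 5 h, luminescence monitored through 40 h at 37 C.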
Test [17] can be described thus: qHTS RealTime-Glo MT Cell Viability Assay in HEK293 cells - 16 hour (AID 1224872). Further: nearly all actives have a fitted effect of over 50% in size. Further: potency means the concentration at half of the fitted maximal effect. Summed up: as §6
The nature of test [18]: qHTS RealTime-Glo MT Cell Viability Assay in HepG2 cells - 8 hour (AID 1224873). Further: nearly all actives have a fitted effect of over 55% in size. Put shortly:
as §3

Test [19] is described as follows: A CellTox Green Cytotoxicity Assay to monitor cytotoxicity in HEK293 cells - 24 hour (AID 1224875). Further: nearly all actives have a fitted effect of over 45% in size. Put shortly: as §2
On the % scale 0 is the no-effect control and ±100 the full control effect.

With `O=S(=O)(Oc1ccc(Cl)cc1)c1ccccc1`, the Potency result in [1], in [2], in test [3], in [5], in test [6] and in test [7] was “inactive” each time. Besides, the Potency result in [8], in test [10], in test [11], in test [12], in [13] and in test [14] was “inactive” throughout. The activity change, positive = activation in [4] is -14.7%. The max response in test [9] was -29.4%.

In the case of `COc1ccc(-c2nc3ccc(C4=NNC(=O)CC4C)cc3[nH]2)cc1` (stereo unspecified), the Potency entry in [1], in [2], in test [15], in [3], in test [5] and in test [6] was “inactive” throughout. Besides, the Potency entry in test [7], in test [8], in [18], in test [19], in test [10] and in test [11] was “inactive” throughout. The Potency result in [12] was “inactive”. For the same compound, the Potency is 8.49 µM (active) in test [16], 9.52 µM (active) in test [17], 7.56 µM (active) in test [9] and 21.3 µM (active) in test [13].

Regarding `O=P(O)(OCc1ccccc1)OCc1ccccc1`, the Potency entry in test [1], in test [2], in [15], in [5], in test [16] and in [6] was “inactive” each time. The Potency entry in test [7], in test [8], in test [17], in [19], in [10] and in test [11] was “inactive” each time. The Potency entry in test [12], in [13] and in [14] was “inactive” throughout. In addition, in test [9], the max response is 2.99%.

For the compound `C[N+](C)(C)CCOC(=O)CCC(=O)OCC[N+](C)(C)C`, the Potency entry in test [1], in test [2], in test [15], in test [5], in [16] and in [6] was “inactive” in each case. The Potency result in [7], in test [8], in test [17], in [18], in test [19] and in [10] was “inactive” each time. Further, the Potency result in test [11], in test [12], in test [13] and in test [14] was “inactive” in each case. The max response in test [9] is 3.39%.

Consider `CC(=O)c1ccc2c(c1)N(CCCN(C)C)c1ccccc1S2`, for which the Potency result in test [1], in test [2], in [15], in test [6], in [7] and in test [8] was “inactive” each time. Further, the Potency result in test [18], in test [19], in [10], in [11], in test [12] and in [14] was “inactive” each time.

Regarding `CCCCCCOC(=O)NC(=N)c1ccc(NCc2nc3cc(C(=O)N(CCC(=O)OCC)c4ccccn4)ccc3n2C)cc1`, the Potency is 23.9 µM (active) in test [1]; 13.3 µM (active) in [3]; 10.7 µM (active) in test [16]; 9.52 µM (active) in [17]; 10.7 µM (active) in [9]; 23.9 µM (active) in [12]. The Potency in [13] is 23.9 µM (active). The Potency entry in [2], in [15], in [6], in test [7], in [19] and in [10] was “inactive” throughout. Moreover, the activity change, positive = activation in test [4] is -64.4% [at 42.5 µM].

Take `O=C(Nc1ccccc1)c1ccccc1O`: the Potency result in test [1], in test [2], in test [5], in test [6], in test [8] and in test [17] was “inactive” in each case. Besides, the Potency entry in test [19], in [10], in test [12] and in test [14] was “inactive” each time. The activity change, positive = activation in [4] is -30.7%.

As for `COc1cc2nc(N3CCN(C(=O)C4COc5ccccc5O4)CC3)nc(N)c2cc1OC` (stereo unspecified), the Potency entry in test [1], in test [2], in test [15], in test [5], in test [6] and in [7] was “inactive” in each case. The Potency result in test [8], in [18], in test [19], in test [10] and in test [11] was “inactive” in each case. The Potency in test [16] is 21.3 µM (active); in test [9], 23.9 µM (active); in test [12], 23.9 µM (active); in test [13], 23.9 µM (active).
